As usually defined, the inhibition is the change of the read-out against control, counted positive when it falls.

Molecules are shown by their SMILES. Among all 290,000 compounds or so, about 3,000 (1%) were called active. What follows is part of a selection rich in actives, with near analogues and random picks from the rest. Unmarked numbers belong to inactive results. No stated cut-off is given here; in the data, active means inhibition mostly above about 36% (no sharp cut-off); inactive means mostly below about 34%.

This experiment can be described thus: inhibition of NOD1-driven NF-kB reporter – cell-based, luminescence, uHTS, primary screen (AID 1578).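 Further: HEK-293T reporter cells stimulated with the NOD1 agonist gamma-tri-DAP.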 The note with it: NOD1-driven NF-kB luciferase reporter cells, at 4 µM, stronger effect = higher value. For orientation: A reporter such as luciferase makes a cellular process visible.
For the molecule `CC1CN(C(=O)c2cc3ccccc3oc2=O)CC(C)O1` (centres undefined), the inhibition was 0.9%.
As for `N#Cc1ccc(OCC(O)CS(=O)(=O)c2ccccc2)cc1` (centres undefined), the figure is -22.8%; as for `O=S(=O)(c1ccccc1)c1ncc(C(F)(F)F)cc1O`, -25.1%.
As for `COc1ccc(NC(=S)NC(NC(=O)C(C)C)C(Cl)(Cl)Cl)c([N+](=O)[O-])c1` (centres undefined), the figure is 11.7%.
With `COc1cc2c(=O)n(CCC(=O)NCC3CCCO3)c(=O)n(CC(=O)Nc3ccc(C)c(C)c3)c2cc1OC` (centres undefined) the figure was -11.3%.
`CCOC(=O)/C(=C\c1ccc(OC(F)F)cc1)C1=Nn2c(nnc2-c2ccc(Cl)cc2)SC1`: the inhibition was 92.7% (active).
As for `Cc1cc2oc(=O)cc(CN3CCOCC3)c2cc1Cl`, the inhibition is 6.3%.
On to `Cc1ccccc1C(=O)NC(=S)N(CCO)Cc1ccccc1`, for which the inhibition was -10.6%.
With `O=C(c1ccc(N2CCCC2)c([N+](=O)[O-])c1)N1CCN(c2ccccn2)CC1` the figure was -8.1%; with `CCOC(=O)c1c(NC(=O)C(=O)N/N=C/c2ccc(O)c(OC)c2)sc2c1CCCCC2`, 81.2% (active).
As for `CCCCn1c(=O)[nH]c(=O)c2c1nc(CN1C(=O)c3ccccc3S1(=O)=O)n2CCC`, the figure is -23.3%; as for `O=C(Nc1ccccc1)Nc1ncc([N+](=O)[O-])s1`, -0.5%.
As to `CCOc1ccc(C2C(C(=O)c3ccco3)=C(O)C(=O)N2CCN2CCOCC2)cc1` (centres undefined), the inhibition is 8.2%.
With `Cc1ccc(C)c(NC(=O)C2CCCN(S(=O)(=O)c3c(C)noc3/C=C/N(C)C)C2)c1` (centres undefined) the figure was -11.5%; with `COc1ccc(C(c2nnnn2C(C)C)N2CCN(C(=O)c3ccco3)CC2)cc1` (centres undefined), 10.7%; with `CCCCN(CCCC)c1ncnc2nc[nH]c12`, 84.5% (active).
As to `COC(=O)c1c(NC(=O)CCl)sc(C(=O)N2CCOCC2)c1C`, the inhibition was 80.5% (active).
As for `CCSc1n[nH]c2nc3c(c(=O)n12)C1(CCCCC1)Cc1ccccc1-3`, the figure is -13.1%; as for `Cc1ccccc1-c1nsc(SCC(=O)c2ccc(Cl)cc2)n1`, -4.8%.
With `NC(=O)c1c(NC(=O)C(=O)NCCCN2CCOCC2)sc2c1CCCC2` the figure was 6%.
With `CC1CC(C)CN(S(=O)(=O)N2CCCC(C(=O)NCCCN3CCOCC3)C2)C1` (centres undefined) the figure was 16.8%; with `C=C1C(=O)O[C@@H]2[C@H]1[C@@H](OC(=O)/C(C)=C/C)C/C(C)=C\C(=O)/C=C(\C)[C@@H]2O`, 54.7% (active).
For the molecule `COc1cc(NC(=O)c2ccccc2)c(OC)cc1Cl`, the inhibition is -16.7%.
In the case of `Cc1nn(C)cc1/C=C/C(=O)c1ccccc1`, the inhibition is -44.5%.
Turning to `CC(C)C(NC(=O)C(C)N1C(=O)c2ccccc2C1=O)c1ccccc1` (centres undefined), the inhibition is -7.4%.
With `CC(C)[C@@H]1COC(c2cccc(C3=N[C@H](C(C)C)CO3)c2)=N1` the figure was -29%.
`CN(C)c1ccc(/C=C(\C#N)c2ccccn2)cc1`: the inhibition is 73.6% (active).
As for `COc1ccc(-c2nn(-c3ccccc3)cc2C(=O)O)cc1`, the figure is 18.9%.
Consider `Cc1ccc(SCC(=O)N2N=CCC2c2ccccc2)cc1` (centres undefined), for which the inhibition was -19.9%.
As for `COc1cc2c(cc1OC)C(c1cc(Br)ccc1F)N(C(=O)CCl)CC2` (centres undefined), the figure is 37.2% (active); as for `CC(C)CNS(=O)(=O)c1ccc(CCC(=O)Nc2cc(Cl)ccc2Oc2ccccc2)cc1`, 23.4%; as for `Cn1ncc(Cl)c1C(=O)Nc1sc2c(c1C(N)=O)CCC2`, -24.6%.
Regarding `O=[N+]([O-])c1cccc(OCC(O)CN2CCN(S(=O)(=O)c3cc(Cl)ccc3Cl)CC2)c1` (centres undefined), the inhibition was 15.6%.
For the molecule `CCOC(=O)c1cnc(Nc2nc3ccccc3o2)nc1C`, the inhibition is 78.1% (active).
For the molecule `Cc1ccc(CNc2nc(N)c([N+](=O)[O-])c(NCc3ccccc3)n2)cc1`, the inhibition was 0.5%.
For `COc1cc2ccccc2cc1C(=O)Nc1ccc2oc(=O)ccc2c1`, the inhibition is 46.4%.
Consider `N=C(N)N=Nc1c(O)[nH]c2ccc(Br)cc12`, for which the inhibition was -31.8%.
As for `C/C(O)=c1/ccc2cccc3nc(C)nc1c23`, the figure is -3.6%; as for `c1ccc(C2=NN(c3ccccc3)C(c3ccco3)C2)cc1` (centres undefined), 54.1% (active); as for `CN(Cc1ccccc1)S(=O)(=O)c1ccc2c(c1)CCC(=O)N2`, -21.5%.
As for `Cc1nc2cc(CO)ccc2n1C`, the figure is -15.3%; as for `C=C(C(=O)c1ccccc1)C(c1ccccc1)C(C)C(=O)c1ccccc1` (centres undefined), 44.3%.
With `COc1ccc(C(CC(=O)c2ccc(C)cc2)C(C#N)C#N)cc1OC` (centres undefined) the figure was 80.7% (active); with `CCn1c(C)nc2cc(C(=O)NNC(=O)Nc3cccc(Cl)c3)ccc21`, -5.3%; with `COCCN(Cc1cc2cc3c(cc2nc1Cl)OCO3)C(C)=O`, 6.5%.
Take `COCCNC(=O)C(C)N1c2cccc3cccc(c23)S1(=O)=O` (centres undefined): the inhibition is -37.7%.
For the molecule `COC(=O)c1cccc(NC(=O)Cc2ccc(OC)cc2)c1C`, the inhibition is -11.4%.
For `Cc1ccsc1C=Nc1ccc(O)cc1`, the inhibition was 27.4%.
On to `O=C(Nc1ccc(C(=O)N2CCOCC2)cc1)Nc1cccc(Cl)c1`, for which the inhibition is -21.7%.
With `COc1ccc(CCNC(=O)c2ccc3ccccc3n2)cc1OC` the figure was -14.9%; with `Oc1[nH]c(N=C2N=c3ccccc3=N2)c2ccccc12`, 42.6% (active); with `O=C(Nc1ccccc1)Nc1ccc2ocnc2c1`, -32.4%.
For the molecule `C=CCN(CC=C)c1cnn(-c2nc3ccccc3[nH]2)c(=O)c1Cl`, the inhibition is 11.7%.
With `CC(C)(C)C1CCC(=NNC(=S)Nc2cccnc2)CC1` (centres undefined) the figure was -17.4%; with `CCCOC(=O)c1[nH]c2c(c1C)C(=O)CC(c1ccc(OC)c(OC)c1)C2` (centres undefined), -5.9%; with `CC1=CC(C)(C)N(C(=O)CN2C(=O)c3ccccc3C2=O)c2ccccc21`, -18.1%.
As for `O=C(NCCNC(=O)c1ccccc1)c1ccccc1`, the figure is -9.5%; as for `CC(CC(=O)Nc1ccc(S(=O)(=O)Nc2ncccn2)cc1)c1ccccc1` (centres undefined), -22.5%.
As to `COc1ccc(CN(C)C(=O)CCl)cc1`, the inhibition was 10%.
Consider `COC(=O)Cc1ccc(NC(=O)c2ccc(C)c(C)c2)cc1`, for which the inhibition is -39.1%.
With `COCCn1c(SCC(=O)NCc2ccccc2)nc2ccccc21`, the inhibition was 6.7%.
As for `C/C(N)=C(/C#N)C(=O)COC(=O)CC12CC3CC(CC(C3)C1)C2`, the inhibition is 14.9%.
On to `Cc1ccc(NC(=O)C2C3C=CC4(O3)C2C(=O)N(CCCN2CCOCC2)C4C(=O)NC2CCCCC2)cc1Cl` (centres undefined), for which the inhibition was -35.1%.
As for `COc1ccc(C)cc1Nc1n[n+](-c2ccccc2)c(-c2ccc(NC(C)=O)cc2)s1`, the inhibition is -19%.
With `O=C(/C=C\Nc1ccc2c(c1)OCO2)c1ccc2c(c1)OCO2` the figure was -48.7%; with `N#Cc1nc(COc2ccc(Cl)cc2Cl)oc1N1CCN(c2ccccc2)CC1`, 21.8%; with `Cc1ccc2ccc3ccc(C)nc3c2n1`, 44.3% (active).
In the case of `COc1ccccc1/C=C/C(C)=O`, the inhibition was -47.2%.
On to `Cc1nc(NCc2ccco2)c2c(C)c(C)sc2n1`, for which the inhibition was 97.6% (active).
With `CN=c1scc(-c2ccccc2F)n1/N=C/c1ccc(O)c(O)c1O` the figure was -44.9%; with `Oc1c(Br)cc(Br)cc1CNn1cnnc1`, 5.1%; with `COc1ccccc1-[n+]1c(C)cc(/C=C2\Sc3ccccc3N2C)cc1C`, 28.9%.
As for `CC1(O)CC(c2ccc(Cl)cc2)=NN1C(=O)c1ccc([N+](=O)[O-])cc1` (centres undefined), the figure is 92.3% (active); as for `CCc1ccc(/C=C(\Cl)c2nc3cc(Cl)ccc3c(=O)[nH]2)cc1`, -10.4%.
As for `CCCN1C(=S)c2ccccc2C1c1ccccc1` (centres undefined), the figure is 35.5%.
On to `CN(C(=O)CCN1C(=O)C(C)(C)Nc2ccccc21)c1ccccc1`, for which the inhibition was 0.1%.
Regarding `CCOC(=O)N1CCN(C(=O)c2ccc(CNS(=O)(=O)c3ccc(C)cc3)cc2)CC1`, the inhibition is -13.1%.
Regarding `CCc1ccc(-n2c(SCC(=O)N3CCC(C(=O)O)CC3)nnc2-c2ccncc2)cc1`, the inhibition was -31.9%.
As for `C=CCSc1nc(C)c(CC=C)c(=O)[nH]1`, the inhibition is -34.6%.
In the case of `Cc1cccc(Nc2nc3c(s2)CCCC3)c1`, the inhibition was -49.8%.
Take `CCCc1nc(NCCO)c(C#N)c2c1CCCC2`: the inhibition was 17.9%.
On to `Cc1ccc2nc(NC(=O)c3ccc(-c4nc5ccccc5s4)s3)sc2c1`, for which the inhibition is -74.1%.
As for `COc1cccc(-c2nc(-c3ccccn3)no2)c1`, the figure is 65% (active).
In the case of `Nc1c(-c2ccccc2)c(CSc2nc3ccccc3[nH]2)nn1-c1ccc(Cl)cc1`, the inhibition was 70.5%.
Take `Nc1ccccc1C#CC(=O)c1ccccc1`: the inhibition is 58.4% (active).
For the molecule `Cn1c(=O)n(C)c2cc(/C=N/NC(=O)c3ccc(Cl)cc3)ccc21`, the inhibition is -11.1%.
For the molecule `O=C(CN1CCN(S(=O)(=O)N2CCCCCC2)CC1)Nc1ccc(Br)cc1`, the inhibition is -32.9%.
As for `O=C(CN1CCCCC1)Nc1cccc(Oc2ccccc2)c1`, the figure is -5.2%; as for `CC(C)(C)NC(=O)N1CCCN(c2ccc(C(F)(F)F)cn2)CC1`, -7.3%; as for `COc1ccc(OC)c(NC(=O)CNC(=O)Cn2cnc3sc(C)cc3c2=O)c1`, -3.5%.
With `CC(C)N(C(=O)CSc1nnc(NC(=O)C2CCC2)s1)C(C)C` the figure was -7.8%; with `CC(=O)Nc1ccc(S(=O)(=O)N2CCN(c3ncccn3)CC2)cc1`, -2%; with `COc1ccc(C(=O)/C=C/c2ccc(OCc3ccccc3)cc2)cc1CSCC(=O)O`, 0.4%.
For the molecule `CCc1cc(=O)oc2cc(C)cc(OCC(C)=O)c12`, the inhibition is -8.5%.
